# Some of the results follow. No count for the full screen is at hand.
# B1: HC2525 (peptide)
# chain: CASTPCSLHLAGNASASA
# B2: HC2326 (peptide)
# chain: CAEMPCHRPSAGNASASA
# B3: FS-720 (peptide)
# chain: CASKKRKKKHAGNASASA
# B4: FS-1430 (peptide)
# chain: CAVLSRRKRHAGNASASA
# B5: HC1004 (peptide)
# chain: CAVLSGKPAIAGNASASA
# B6: FS-1552 (peptide)
# chain: CAPRYRRKRHAGNASASA
# B7: FS-145 (peptide)
# chain: CASATRRKRHAGNASASA
# B8: FS-143 (peptide)
# chain: CASAHREPRLAGNASASA
# B9: FS-105 (peptide)
# chain: CAVLSRDGRKAGNASASA
# B10: HC1187 (peptide)
# chain: CARNMWSGTFAGNASASA
# B11: HC1085 (peptide)
# chain: CAIDILAGYGAGNASASA
# B12: HC895 (peptide)
# chain: CATFTIETITAGNASASA
# B13: FS-1826 (peptide)
# chain: CARKDRGASKAGNASASA
# B14: HC1492 (peptide)
# chain: CACDLDPQARAGNASASA
# B15: FS-2135 (peptide)
# chain: CAREKRRQRNAGNASASA
# B16: FS-488 (peptide)
# chain: CAREKRPSRSAGNASASA
# B17: FS-1819 (peptide)
# chain: CAREKRRGVTAGNASASA
# B18: FS-2256 (peptide)
# chain: CAREKRWSVSAGNASASA
# B19: FS-757 (peptide)
# chain: CADLSRPSRSAGNASASA
# B20: HC529 (peptide)
# chain: CAMMLLISQAAGNASASA
# B21: HC1814 (peptide)
# chain: CADKMEECSQAGNASASA
# B22: HC1543 (peptide)
# chain: CARYSAPPGDAGNASASA
# B23: FS-20 (peptide)
# chain: CAEHNRTPREAGNASASA
# B24: FS-2903 (peptide)
# chain: CARDGRYTPCAGNASASA
# B25: FS-378 (peptide)
# chain: CARYNRPPREAGNASASA
# B26: FS-534 (peptide)
# chain: CAGYELQGREAGNASASA
# B27: FS-1619 (peptide)
# chain: CAYHGRIPREAGNASASA
# B28: HC1611 (peptide)
# chain: CAEINRVAACAGNASASA
# B29: HC1420 (peptide)
# chain: CASKFGYGAKAGNASASA
# B30: HC362 (peptide)
# chain: CALAPGAKQNAGNASASA
# B31: HC2102 (peptide)
# chain: CAVVCCSMSQAGNASASA
# B32: HC651 (peptide)
# chain: CATKLITWGAAGNASASA
# B33: HC203 (peptide)
# chain: CALYGNEGCGAGNASASA
# B34: FS-2404 (peptide)
# chain: CARRRRHAGEAGNASASA
# B35: FS-1785 (peptide)
# chain: CARRRRHPDEAGNASASA
# B36: HC1112 (peptide)
# chain: CARRHVGPGEAGNASASA
# B37: FS-3063 (peptide)
# chain: CARRRRHPDDAGNASASA
# B38: HC1214 (peptide)
# chain: CATDNLKCPCAGNASASA
# B39: HC1488 (peptide)
# chain: CATEEAIYQCAGNASASA
# B40: HC1063 (peptide)
# chain: CAQTLLFNILAGNASASA
# B41: HC1877 (peptide)
# chain: CATTSCSGSWAGNASASA
# B42: HC2336 (peptide)
# chain: CAEGPCHRPSAGNASASA
# B43: FS-3032 (peptide)
# chain: CARPYRCKIKAGNASASA
# B44: FS-338 (peptide)
# chain: CAIITRYKRKAGNASASA
# B45: FS-2499 (peptide)
# chain: CARPFRSFVPAGNASASA
# B46: FS-1402 (peptide)
# chain: CARPFRYKRKAGNASASA
# Biological target: furin, P09958
# Experiment: furin cleavage Z-score vs untreated control; higher = more cleavage, active = 3.5 or more, inactive = 1 or less, 8 variable residues between constant flanks
# How it was run: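 In 50 mM HEPES pH 7.5 with CaCl2 and NaCl, purified furin was incubated with bead-anchored 8-mer peptide–cDNA fusions at 1:10 enzyme:substrate in 0.01 ml. Incubation times were 7.5, 15 and 30 min. DNA set free by cleavage was adapter-tagged by PCR and sequenced, with read counts taken as abundance. Log counts relative to furin-free reactions, after lowess adjustment and median absolute deviation scaling, form the cleavage Z-score.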
# furin, P09958, sequence (P09958 whole entry): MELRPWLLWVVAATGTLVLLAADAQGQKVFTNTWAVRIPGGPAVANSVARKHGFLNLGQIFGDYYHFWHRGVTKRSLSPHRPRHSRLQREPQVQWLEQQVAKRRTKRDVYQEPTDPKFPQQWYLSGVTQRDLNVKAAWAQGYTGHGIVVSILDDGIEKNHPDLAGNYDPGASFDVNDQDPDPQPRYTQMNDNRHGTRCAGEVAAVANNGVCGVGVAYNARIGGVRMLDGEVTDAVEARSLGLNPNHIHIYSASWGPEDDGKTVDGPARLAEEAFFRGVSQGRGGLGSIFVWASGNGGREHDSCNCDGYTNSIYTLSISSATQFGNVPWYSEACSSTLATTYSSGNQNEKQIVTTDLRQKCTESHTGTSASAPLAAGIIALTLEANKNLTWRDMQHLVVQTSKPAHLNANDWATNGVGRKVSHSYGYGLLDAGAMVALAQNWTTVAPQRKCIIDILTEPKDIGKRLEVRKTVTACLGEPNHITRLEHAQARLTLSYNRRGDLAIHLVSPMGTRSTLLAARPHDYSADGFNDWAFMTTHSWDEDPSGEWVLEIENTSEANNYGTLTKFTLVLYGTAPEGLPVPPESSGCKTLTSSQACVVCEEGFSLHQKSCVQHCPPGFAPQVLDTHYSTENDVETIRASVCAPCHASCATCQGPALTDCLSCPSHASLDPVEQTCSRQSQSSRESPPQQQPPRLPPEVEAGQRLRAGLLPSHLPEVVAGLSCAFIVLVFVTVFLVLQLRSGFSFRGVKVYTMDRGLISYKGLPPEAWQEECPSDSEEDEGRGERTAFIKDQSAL
Sequence,furin cleavage Z-score (7.5 min),furin cleavage Z-score (15 min),furin cleavage Z-score (30 min)
B1,0.933 (inactive),1.1,1.05
B2,0.275 (inactive),1.07,-0.483 (inactive)
B3,-0.105 (inactive),0.768 (inactive),1.79
B4,13.5 (active),13.1 (active),9.48 (active)
B5,-1.21 (inactive),-0.08 (inactive),-0.703 (inactive)
B6,10.8 (active),11.7 (active),10.8 (active)
B7,10.8 (active),9.07 (active),8.87 (active)
B8,-0.537 (inactive),-2.16 (inactive),-0.735 (inactive)
B9,-1.15 (inactive),0.968 (inactive),0.203 (inactive)
B10,1.59,-0.0231 (inactive),2.71
B11,0.177 (inactive),-2.37 (inactive),-1.48 (inactive)
B12,-1.54 (inactive),-0.657 (inactive),-0.39 (inactive)
B13,-0.0944 (inactive),-0.514 (inactive),0.14 (inactive)
B14,-0.128 (inactive),-0.812 (inactive),-1.68 (inactive)
B15,2.7,5.06 (active),5.01 (active)
B16,3.53 (active),6.66 (active),4.77 (active)
B17,0.463 (inactive),-0.946 (inactive),0.55 (inactive)
B18,0.749 (inactive),1.64,3.68 (active)
B19,0.456 (inactive),1.72,2.66
B20,-0.436 (inactive),-0.997 (inactive),1.3
B21,-0.565 (inactive),0.769 (inactive),-0.546 (inactive)
B22,-1 (inactive),0.134 (inactive),-1.47 (inactive)
B23,6.46 (active),6.63 (active),5.97 (active)

Sequence,furin cleavage Z-score (7.5 min),furin cleavage Z-score (15 min),furin cleavage Z-score (30 min)
B24,0.99 (inactive),-0.489 (inactive),-0.0469 (inactive)
B25,9.4 (active),8.69 (active),7.85 (active)
B26,-1.04 (inactive),-1.1 (inactive),-1.02 (inactive)
B27,4.85 (active),5.6 (active),4.92 (active)
B28,0.443 (inactive),-0.785 (inactive),-0.701 (inactive)
B29,0.531 (inactive),0.331 (inactive),-1.23 (inactive)
B30,0.735 (inactive),-0.827 (inactive),0.525 (inactive)
B31,-0.199 (inactive),0.851 (inactive),0.49 (inactive)
B32,0.877 (inactive),-0.214 (inactive),-0.337 (inactive)
B33,-0.0812 (inactive),1.22,0.228 (inactive)
B34,6.46 (active),4.9 (active),5.66 (active)
B35,5.6 (active),5.56 (active),4.6 (active)
B36,-0.341 (inactive),-0.961 (inactive),-0.867 (inactive)
B37,3.1,4.81 (active),3.91 (active)
B38,0.631 (inactive),-2.12 (inactive),-1.25 (inactive)
B39,0.306 (inactive),-0.635 (inactive),1.07
B40,0.309 (inactive),-0.599 (inactive),0.404 (inactive)
B41,-0.56 (inactive),-0.299 (inactive),-0.313 (inactive)
B42,0.811 (inactive),0.167 (inactive),0.259 (inactive)
B43,-0.856 (inactive),-0.224 (inactive),1.6
B44,6.56 (active),6.04 (active),6.05 (active)
B45,0.343 (inactive),1.12,0.335 (inactive)
B46,7.84 (active),8.54 (active),7.38 (active)

# From the supplement of paper PMC3545927
